# The campaign covered roughly 5,500 compounds. About 2,000 (36%) were called active. Roughly 18% stayed inconclusive and do not appear here. This is one part of the list. Values without a mark were called inactive. Cut-off read from the data, not from the text of the source: active = normalized growth mostly below about 0.91 (no sharp cut-off); inconclusive = no clear call, values can overlap the other calls; inactive = mostly above about 0.92.
# Assay: chemical genetic growth profiling, strain panel (AID 1159580);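 note: tested at 20 µM; growth read once vehicle control cultures reached saturation at 30 °C; 1 = growth at the plate median or of vehicle wells; lower values mean less growth of the strain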
# Conditions: growth OD
smiles,measurement,setting,value
CC(=O)c1c(O)c(C)c(O)c2c1oc1c(C(C)=O)c(O)c(C)c(O)c12,normalized growth,"S. cerevisiae deletion strains, locus YAL013W, strain DEP1, active compounds read low",1
same,normalized growth,"S. cerevisiae deletion strains, locus YBR021W, strain FUR4, active compounds read low",0.991
same,normalized growth,"S. cerevisiae deletion strains, locus YBR229C, strain ROT2, active compounds read low",0.981
same,normalized growth,"S. cerevisiae deletion strains, locus YCL029C, strain bik1, active compounds read low",0.961
same,normalized growth,"S. cerevisiae deletion strains, locus YDL035C, strain GPR1, active compounds read low",0.942
same,normalized growth,"S. cerevisiae deletion strains, locus YDL074C, strain BRE1, active compounds read low",0.963
same,normalized growth,"S. cerevisiae deletion strains, locus YDL101C, strain DUN1, active compounds read low",0.98
same,normalized growth,"S. cerevisiae deletion strains, locus YDL134C, strain PPH21, active compounds read low",0.981
same,normalized growth,"S. cerevisiae deletion strains, locus YDL192W, strain arf1, active compounds read low",0.934
same,normalized growth,"S. cerevisiae deletion strains, locus YDR101C, strain arx1, active compounds read low",0.918 (active)
same,normalized growth,"S. cerevisiae deletion strains, locus YDR150W, strain NUM1, active compounds read low",0.988
same,normalized growth,"S. cerevisiae deletion strains, locus YDR162C, strain NBP2, active compounds read low",0.979
same,normalized growth,"S. cerevisiae deletion strains, locus YDR318W, strain mcm21, active compounds read low",0.934
same,normalized growth,"S. cerevisiae deletion strains, locus YDR388W, active compounds read low",0.966
same,normalized growth,"S. cerevisiae deletion strains, locus YDR502C, strain sam2, active compounds read low",0.91 (active)
same,normalized growth,"S. cerevisiae deletion strains, locus YEL061C, strain CIN8, active compounds read low",0.98
same,normalized growth,"S. cerevisiae deletion strains, locus YER110C, active compounds read low",0.976
same,normalized growth,"S. cerevisiae deletion strains, locus YER155C, strain BEM2, active compounds read low",0.973
same,normalized growth,"S. cerevisiae deletion strains, locus YER167W, strain BCK2, active compounds read low",0.963
same,normalized growth,"S. cerevisiae deletion strains, locus YGL078C, strain dbp3, active compounds read low",0.987
same,normalized growth,"S. cerevisiae deletion strains, locus YGL086W, strain mad1, active compounds read low",0.993
same,normalized growth,"S. cerevisiae deletion strains, locus YGL248W, strain PDE1, active compounds read low",0.973
same,normalized growth,"S. cerevisiae deletion strains, locus YGR078C, strain PAC10, active compounds read low",0.943
same,normalized growth,"S. cerevisiae deletion strains, locus YGR135W, strain pre9, active compounds read low",0.954
same,normalized growth,"S. cerevisiae deletion strains, locus YGR229C, strain SMI1, active compounds read low",0.901
same,normalized growth,"S. cerevisiae deletion strains, locus YGR252W, strain gcn5, active compounds read low",0.906
same,normalized growth,"S. cerevisiae deletion strains, locus YHR030C, strain SLT2, active compounds read low",0.961
same,normalized growth,"S. cerevisiae deletion strains, locus YHR079C, strain IRE1 (second series), active compounds read low",0.953
same,normalized growth,"S. cerevisiae deletion strains, locus YHR094C, strain hxt1, active compounds read low",0.978
same,normalized growth,"S. cerevisiae deletion strains, locus YHR129C, strain ARP1, active compounds read low",0.975
same,normalized growth,"S. cerevisiae deletion strains, locus YHR200W, strain rpn10, active compounds read low",0.938
same,normalized growth,"S. cerevisiae deletion strains, locus YIL066C, strain RNR3, active compounds read low",0.924
same,normalized growth,"S. cerevisiae deletion strains, locus YIL073C, strain SPO22, active compounds read low",0.942
same,normalized growth,"S. cerevisiae deletion strains, locus YIL125W, strain kgd1, active compounds read low",0.983
same,normalized growth,"S. cerevisiae deletion strains, locus YIR030C, strain dcg1, active compounds read low",0.952
same,normalized growth,"S. cerevisiae deletion strains, locus YJL095W, strain BCK1, active compounds read low",0.909
same,normalized growth,"S. cerevisiae deletion strains, locus YJL134W, strain LCB3, active compounds read low",0.977
same,normalized growth,"S. cerevisiae deletion strains, locus YJL168C, strain set2, active compounds read low",0.968
same,normalized growth,"S. cerevisiae deletion strains, locus YJL187C, strain SWE1 (second series), active compounds read low",0.944
same,normalized growth,"S. cerevisiae deletion strains, locus YJR043C, strain POL32, active compounds read low",0.926
same,normalized growth,"S. cerevisiae deletion strains, locus YJR075W, strain HOC1, active compounds read low",0.974
same,normalized growth,"S. cerevisiae deletion strains, locus YKL009W, strain mrt4, active compounds read low",0.944
same,normalized growth,"S. cerevisiae deletion strains, locus YKL068W, active compounds read low",0.995
same,normalized growth,"S. cerevisiae deletion strains, locus YKL085W, strain MDH1 (second series), active compounds read low",0.982
same,normalized growth,"S. cerevisiae deletion strains, locus YKL085W, strain MDH1, active compounds read low",0.982
same,normalized growth,"S. cerevisiae deletion strains, locus YKL190W, strain CNB1, active compounds read low",0.988
same,normalized growth,"S. cerevisiae deletion strains, locus YKR001C, strain vps1, active compounds read low",0.638 (active)
same,normalized growth,"S. cerevisiae deletion strains, locus YLR039C, strain RIC1, active compounds read low",0.722
same,normalized growth,"S. cerevisiae deletion strains, locus YLR058C, strain SHM2, active compounds read low",0.966
same,normalized growth,"S. cerevisiae deletion strains, locus YLR102C, strain apc9, active compounds read low",0.979
same,normalized growth,"S. cerevisiae deletion strains, locus YLR262C, strain YPT6, active compounds read low",0.827
same,normalized growth,"S. cerevisiae deletion strains, locus YLR268W, strain sec22, active compounds read low",0.906
same,normalized growth,"S. cerevisiae deletion strains, locus YLR330W, strain CHS5, active compounds read low",0.983
same,normalized growth,"S. cerevisiae deletion strains, locus YLR342W, strain FKS1 (second series), active compounds read low",0.882
same,normalized growth,"S. cerevisiae deletion strains, locus YLR371W, strain rom2, active compounds read low",0.979
same,normalized growth,"S. cerevisiae deletion strains, locus YLR418C, strain cdc73, active compounds read low",0.9
same,normalized growth,"S. cerevisiae deletion strains, locus YML016C, strain PPZ1, active compounds read low",0.975
same,normalized growth,"S. cerevisiae deletion strains, locus YML032C, strain rad52, active compounds read low",0.891 (active)
same,normalized growth,"S. cerevisiae deletion strains, locus YML124C, strain tub3, active compounds read low",0.964
same,normalized growth,"S. cerevisiae deletion strains, locus YMR078C, strain ctf18, active compounds read low",0.966
same,normalized growth,"S. cerevisiae deletion strains, locus YMR223W, strain ubp8, active compounds read low",0.921
same,normalized growth,"S. cerevisiae deletion strains, locus YMR263W, strain SAP30, active compounds read low",0.957
same,normalized growth,"S. cerevisiae deletion strains, locus YMR307W, strain GAS1, active compounds read low",0.901
same,normalized growth,"S. cerevisiae deletion strains, locus YNL067W, strain RPL9B, active compounds read low",0.961
same,normalized growth,"S. cerevisiae deletion strains, locus YNL128W, strain TEP1, active compounds read low",0.972
same,normalized growth,"S. cerevisiae deletion strains, locus YNL153C, strain GIM3, active compounds read low",0.986
same,normalized growth,"S. cerevisiae deletion strains, locus YNL233W, strain BNI4, active compounds read low",0.943
same,normalized growth,"S. cerevisiae deletion strains, locus YNL250W, strain rad50, active compounds read low",0.977
same,normalized growth,"S. cerevisiae deletion strains, locus YNL271C, strain bni1, active compounds read low",0.985
same,normalized growth,"S. cerevisiae deletion strains, locus YNL298W, strain CLA4, active compounds read low",0.958
same,normalized growth,"S. cerevisiae deletion strains, locus YNL307C, strain MCK1, active compounds read low",0.941
same,normalized growth,"S. cerevisiae deletion strains, locus YNL322C, strain KRE1, active compounds read low",0.989
same,normalized growth,"S. cerevisiae deletion strains, locus YNR052C, strain pop2, active compounds read low",0.852 (active)
same,normalized growth,"S. cerevisiae deletion strains, locus YOL006C, strain TOP1, active compounds read low",0.921
same,normalized growth,"S. cerevisiae deletion strains, locus YOL012C, strain htz1",0.749
same,normalized growth,"S. cerevisiae deletion strains, locus YOL147C, strain pex11, active compounds read low",0.958
same,normalized growth,"S. cerevisiae deletion strains, locus YOR061W, strain CKA2, active compounds read low",0.963
same,normalized growth,"S. cerevisiae deletion strains, locus YOR069W, strain VPS5, active compounds read low",0.988
same,normalized growth,"S. cerevisiae deletion strains, locus YOR136W, strain idh2, active compounds read low",0.967
same,normalized growth,"S. cerevisiae deletion strains, locus YOR144C, strain elg1, active compounds read low",0.971
same,normalized growth,"S. cerevisiae deletion strains, locus YOR184W, strain ser1, active compounds read low",0.88
same,normalized growth,"S. cerevisiae deletion strains, locus YOR316C, strain cot1, active compounds read low",0.972
same,normalized growth,"S. cerevisiae deletion strains, locus YPL055C, strain LGE1, active compounds read low",0.95
same,normalized growth,"S. cerevisiae deletion strains, locus YPL241C, strain CIN2, active compounds read low",0.962
same,normalized growth,"S. cerevisiae deletion strains, locus YPR119W, strain clb2, active compounds read low",0.971
same,normalized growth,"S. cerevisiae deletion strains, locus YPR141C, strain kar3, active compounds read low",0.985
same,normalized growth,"S. cerevisiae deletion strains, locus YPR163C, strain tif3, active compounds read low",0.98
same,normalized growth,"S. cerevisiae deletion strains, locus YPR167C, strain met16, active compounds read low",0.974
same,normalized growth,"S. cerevisiae deletion strains, strain wtn01, active compounds read low",0.932
same,normalized growth,"S. cerevisiae strains, strain wild type, active compounds read low",0.954

# From PubChem BioAssay AID1159580 (chemical genetic matrix, 2015)
